Data on 27 molecules can be found in PubChem BioAssay (Tox21).

Values without a mark were called inactive. Results filed as inconclusive are left out. Activity calls are given as the source filed them. Calls follow the shape of the dose curve; as a rule, active = well fitted curve in the direction sought with a large enough effect in the repeat runs; inconclusive = weak or mixed curves; inactive = no such curve, though single readings can be large; an effect the other way counts as inactive or inconclusive.

Assay [1] in a line: Human pregnane X receptor (PXR) small molecule agonists, qHTS cell viability counter screen (AID 1346977). Also: nearly all actives have a fitted effect of over 50% in size. Also: potency is read from the fitted curve at half-maximal effect. To be noted: PXR-Luc HepG2 viability, CellTiter-Fluor, 24 h; series mostly up to 92.4 µM. In short, it runs like this: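 HepG2 cells stably carrying the PXR-Luc reporter are cultured with 5% charcoal-stripped FBS and treated with compounds for 24hr. CellTiter-Fluor is added at 23hr and fluorescence is read after 1hr.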
A general note: Quantitative high-throughput screening tests each substance at several concentrations.

Assay [2] can be described thus: Caspase-3/7 induction in HepG2 cells by small molecules, qHTS assay (AID 1346978). Also: nearly all actives have a fitted effect of over 15% in size. To be noted: HepG2 caspase-3/7 activation, Caspase-Glo luminescence, 17 h; series mostly up to 92.4 µM. In short, it runs like this: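 Wild-type HepG2 cells, 2,000/well, settled 5 hr at 37 C and 5% CO2, then compound-treated for 17 hr; caspase-3/7 activity read by luminescent Caspase-Glo 3/7 after 30 min at room temperature.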

A short description of assay [3]: Caspase-3/7 induction in CHO-K1 cells by small molecules, qHTS cell viability counter screen (AID 1346979). Also: nearly all actives have a fitted effect of over 35% in size. Also: potency is read from the fitted curve at half-maximal effect. To be noted: CellTiter-Fluor fluorescence, 17 h; series mostly up to 92.4 µM. In short, it runs like this: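 Seeding: 1,500 CHO-K1 cells/well. Rest: 5hr, 37C. Treatment: compounds in DMSO, 16hr. Read: CellTiter-Fluor, 1hr, fluorescence.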
A short description of assay [4]: Caspase-3/7 induction in CHO-K1 cells by small molecules, qHTS assay (AID 1346980). Also: nearly all actives have a fitted effect of over 15% in size. The following applies: CHO-K1 caspase-3/7 induction, Caspase-Glo luminescence, 17 h; series mostly up to 92.4 µM. The gist of the method:
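Wild-type CHO-K1 cells exposed to compounds for 17hr at 37 C, 5% CO2. Caspase-3/7 activity then measured by Caspase-Glo 3/7 luminescence after 30min at room temperature.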

The target of assay [5] is Nuclear receptor subfamily 1 group I member 2 (Rattus norvegicus) (UniProt Q9R1A7). In words: Rat pregnane X receptor (rPXR) activation by small molecules, qHTS assay (AID 1346983). Also: nearly all actives have a fitted effect of over 20% in size. The following applies: rPXR luciferase reporter cells, One-Glo luminescence, 24 h; max activation: stronger effect = higher value. The gist of the method:
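Cell-based rPXR activation assay: rPXR cells, 2,000 per well, rested 5hr at 37 C, then exposed to compounds in DMSO for 24 hr at 37 C. Luciferase activity read by One-Glo luminescence after 30 min at room temperature.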

Assay [6] in a line: Caspase-3/7 induction in HepG2 cells by small molecules, qHTS cell viability counter screen (AID 1346981). Also: nearly all actives have a fitted effect of over 30% in size. To be noted: CellTiter-Fluor fluorescence, 17 h; series mostly up to 92.4 µM. The gist of the method: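 Treatment of HepG2 cells with DMSO-delivered compounds ran 16 hr at 37 C following a 5-hr pre-incubation of 2,000 cells/well. CellTiter-Fluor fluorescence, read after 1 hr, served as the viability measure in a qHTS format.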

In assay [7] the target is Nuclear receptor subfamily 1 group I member 2 (Homo sapiens) (UniProt O75469). Description: Human pregnane X receptor (PXR) small molecule agonists, qHTS assay (AID 1346982). Also: nearly all actives have a fitted effect of over 35% in size. Also: potency is read from the fitted curve at half-maximal effect. The following applies: PXR-Luc HepG2, CYP3A4 luciferase reporter, 24 h; series mostly up to 92.4 µM. The gist of the method:
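Stable HepG2 line reporting PXR-mediated CYP3A4 expression via luciferase. Treatment: 24 hr with compounds in DMSO at 37 C. Detection: ONE-Glo luminescence.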

Assay [8] shares this target. Description: CYP3A4 induction through human pregnane X receptor (PXR) by small molecules, qHTS assay (AID 1346984). Also: nearly all actives have a fitted effect of over 40% in size. Also: potency is read from the fitted curve at half-maximal effect. The following applies: DPX-2 HepG2 PXR, CYP3A4-luciferin luminescence, 24 h; series mostly up to 46.1 µM. In short, it runs like this:
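After 24 h at 37C with compound, DPX-2 cells (HepG2, co-transfected PXR response element and CYP3A4 promoter-luciferase) got 3uM final P450-Glo Luciferin-IPA for 3 h; One-Glo luminescence followed.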

For assay [9] the target is unchanged. In words: Human pregnane X receptor (PXR) activation by small molecules, qHTS assay (AID 1346985). Also: nearly all actives have a fitted effect of over 40% in size. To be noted: DPX-2 HepG2 CYP3A4-luciferase, 24 h; series mostly up to 38.3 µM. In short, it runs like this: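 DPX-2 cells (HepG2 co-transfected with a PXR response element and a CYP3A4-promoter luciferase construct) were seeded at 2,000 per well, rested 5 hr at 37C, then exposed to DMSO-dissolved compounds for 24 hr. Activation was read as luciferase luminescence.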
% is scaled to controls: 0 for no effect and ±100 for the full control effect.

Chain of Nuclear receptor subfamily 1 group I member 2 (Homo sapiens) (O75469 whole entry, looked up): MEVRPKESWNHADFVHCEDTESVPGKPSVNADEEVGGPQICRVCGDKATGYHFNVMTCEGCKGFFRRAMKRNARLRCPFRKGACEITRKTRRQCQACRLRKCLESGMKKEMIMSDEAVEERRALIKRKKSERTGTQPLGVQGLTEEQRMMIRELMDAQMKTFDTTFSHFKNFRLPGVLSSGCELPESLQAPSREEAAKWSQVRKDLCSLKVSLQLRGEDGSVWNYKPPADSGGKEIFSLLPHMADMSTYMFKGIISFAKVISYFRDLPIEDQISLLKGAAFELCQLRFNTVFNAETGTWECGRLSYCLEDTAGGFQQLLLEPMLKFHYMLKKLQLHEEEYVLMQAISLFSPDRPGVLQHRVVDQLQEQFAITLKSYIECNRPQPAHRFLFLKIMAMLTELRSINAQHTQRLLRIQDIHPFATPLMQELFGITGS
Chain of Nuclear receptor subfamily 1 group I member 2 (Rattus norvegicus) (Q9R1A7 whole entry, looked up): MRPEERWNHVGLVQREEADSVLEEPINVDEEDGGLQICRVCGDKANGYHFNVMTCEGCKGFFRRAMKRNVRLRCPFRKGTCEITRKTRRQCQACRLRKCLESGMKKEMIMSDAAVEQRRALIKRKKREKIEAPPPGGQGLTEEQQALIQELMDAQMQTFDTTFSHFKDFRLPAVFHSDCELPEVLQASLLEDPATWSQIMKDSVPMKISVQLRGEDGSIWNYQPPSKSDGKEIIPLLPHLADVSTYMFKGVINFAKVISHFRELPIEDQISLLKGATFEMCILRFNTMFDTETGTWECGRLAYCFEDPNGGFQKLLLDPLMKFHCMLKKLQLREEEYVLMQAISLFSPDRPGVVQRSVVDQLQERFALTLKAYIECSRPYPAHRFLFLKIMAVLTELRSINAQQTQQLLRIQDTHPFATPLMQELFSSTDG

Turning to `Cc1ccc(NC(=O)c2ccc(CN3CCN(C)CC3)cc2)cc1Nc1nccc(-c2cccnc2)n1`, the Potency in assay [1] and in assay [3] was 23.7 µM (active) throughout. The Potency result in assay [2] and in [4] was “inactive” in each case. Besides, the max activation in assay [5] is -10.6%.
On to `Nc1cccc2c(=O)[nH][nH]c(=O)c12`, for which the Potency entry in [1], in assay [2], in [3], in [4], in assay [6] and in [7] was “inactive” each time.
Turning to `O=Cc1ccc([N+](=O)[O-])cc1`, the Potency result in assay [2], in assay [3], in assay [4] and in assay [6] was “inactive” throughout.
As to `CC(C)CCCCCCCOC(=O)c1ccc(C(=O)OCCCCCCCC(C)C)c(C(=O)OCCCCCCCC(C)C)c1`, the Potency result in assay [2], in assay [4] and in assay [6] was “inactive” each time. Also, the Potency in assay [7] was 19 µM (active).
`CC1(C)[C@@H]2CC[C@]3(C2)[C@@H]1C(=O)CCC3(C)C`: the Potency entry in [1], in [2], in assay [3], in assay [4] and in assay [6] was “inactive” throughout. Besides, the Potency in assay [7] is 9.69 µM (active).
Turning to `CCCCCCCCCCCC(=O)OCC`, the Potency result in assay [1], in assay [2], in [3], in assay [4], in assay [6] and in [7] was “inactive” each time.
For `COc1ccc(/C(C)=C/C(=O)O)c(OC)c1`, the Potency result in assay [1], in assay [2], in [4], in assay [6] and in assay [7] was “inactive” throughout.
On to `O=[N+]([O-])c1cccc(I)c1`, for which the Potency entry in assay [1], in [2], in assay [3], in [4], in [6] and in assay [7] was “inactive” each time.
In the case of `CCC(=O)O[C@]1(C(=O)COC)[C@@H](C)C[C@H]2[C@@H]3CCC4=CC(=O)C=C[C@]4(C)C3(F)[C@@H](O)C[C@@]21C` (some centres not stated), the Potency entry in assay [1], in [2], in assay [4] and in assay [6] was “inactive” each time. Also, the Potency in assay [7] was 16.8 µM (active).
With `[O-][n+]1ccc(Cl)cc1`, the Potency result in assay [1], in assay [2], in [3], in assay [4], in assay [6] and in assay [7] was “inactive” in each case.
For `O=C1c2ccccc2C(=O)c2c1ccc(O)c2O`, the Potency entry in assay [2], in [4], in [7] and in [9] was “inactive” in each case. In addition, the results for the Potency in [3] and in assay [8] were 23.7 µM (active) and 14.1 µM (active), respectively. The max activation in assay [5] was 0.447%.
For the molecule `CCOC(OCC)OCC`, the Potency result in assay [1], in assay [2], in assay [3], in assay [4], in [6] and in [7] was “inactive” throughout.
Turning to `Cc1cccc(C)c1NC(=O)CN1CCCC1`, the Potency result in assay [1], in [2], in assay [3], in [4], in assay [6] and in assay [7] was “inactive” each time. Further, the Potency result in [8] and in [9] was “inactive” throughout. Further, the max activation in [5] was -2.58%.
As to `CCCCOC(=O)C(C)Oc1ccc(Oc2ccc(C(F)(F)F)cn2)cc1` (configuration not stated), the Potency result in assay [1], in assay [2], in assay [3], in assay [4], in assay [6] and in assay [7] was “inactive” in each case.
For the molecule `CCCCOC(=O)CC#N`, the Potency entry in assay [2], in [3], in [4], in [6] and in [7] was “inactive” in each case.
As for `NC(=O)c1cc[n+](CC2=C(C(=O)[O-])N3C(=O)[C@@H](NC(=O)Cc4cccs4)[C@H]3SC2)cc1`, the Potency result in [1], in [2], in assay [3], in [4], in [7] and in [8] was “inactive” throughout. Also, the Potency result in assay [9] is “inactive”. Besides, the max activation in [5] is -2.94%.
As for `CCOc1ccc(NC(C)=O)cc1N`, the Potency result in assay [1], in assay [2], in [3] and in assay [4] was “inactive” each time. Also, in assay [7], the Potency was 31.1 µM (active).
As to `CNc1ccccc1`, the Potency result in assay [1], in [2], in assay [3], in assay [4], in assay [6] and in assay [7] was “inactive” throughout.
As for `CC(CC(C#N)(c1ccccc1)C(C)C)N(C)C` (configuration not stated), the Potency entry in assay [2], in assay [3], in assay [4] and in [7] was “inactive” each time.
Turning to `CCCCCCCCS`, the Potency result in [1], in assay [2], in assay [3], in assay [4], in [6] and in assay [7] was “inactive” in each case.
For the molecule `Cc1nc2sccn2c(=O)c1CCN1CCC(=C(c2ccc(F)cc2)c2ccc(F)cc2)CC1`, the Potency result in [2], in assay [3], in assay [4], in [6] and in assay [7] was “inactive” throughout.
On to `O=C(O)c1ccccc1-n1cc(C(=O)O)c(=O)c2cc(Nc3c(F)cc(F)cc3Cl)c(Cl)cc21`, for which the Potency entry in [2], in [3], in [4], in [6] and in assay [7] was “inactive” throughout.
As to `CC(=O)CC/C=C(\C)CC/C=C(\C)CC/C=C(\C)CCC=C(C)C`, the Potency result in assay [1], in assay [2], in assay [4] and in [6] was “inactive” in each case. The Potency in assay [7] was 23.7 µM (active).
As to `CC(C)(C)N`, the Potency entry in assay [1], in assay [2], in [4], in assay [6] and in assay [7] was “inactive” throughout.
As to `Nc1ccc(F)cc1F`, the Potency result in assay [1], in [2], in assay [3], in assay [4], in assay [6] and in assay [7] was “inactive” each time.
Take `N#CCCCC(C#N)CCC#N` (configuration not stated): the Potency result in assay [2], in [3], in assay [4], in assay [6] and in assay [7] was “inactive” each time.
Regarding `CCCCCCCCCCCCSC#N`, the Potency entry in assay [1], in assay [2], in assay [3], in assay [4], in assay [6] and in assay [7] was “inactive” throughout.
